High-throughput results (PubChem)
HP1b chromo inh = HTS for Inhibitors of HP1-beta Chromodomain Interactions with Methylated Histone Tails. Potency, µM (highest dose often 114 µM), usual class: inhibitors. AID 540317, 2011. AlphaScreen HP1-beta / biotin-H3K9me3 peptide binding. Chromobox protein homolog 1 (Homo sapiens), P83916. actives 0.56% (n = 390,000); further: nearly all actives have a fitted effect of over 70% in size
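Compound inhibition of the preformed complex between 50 nM HP1-beta and 50 nM biotinylated H3K9me3 peptide was read by AlphaScreen. Buffer was PBS pH 7.4 with 0.01% Tween-20. Incubations ran 30 min at room temperature, with 10 ug/mL donor/acceptor beads.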
Sfp inh = qHTS Assay for Inhibitors of Bacillus subtilis Sfp phosphopantetheinyl transferase (PPTase). 4'-phosphopantetheinyl transferase ffp (Bacillus subtilis), Q9F4F7. Potency, µM, usual class: inhibitors. Biochemical Sfp PPTase activity, qHTS. actives 3.5% (n = 310,000);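 further: the enzyme is Sfp with the accession as filed and its product quenches rhodamine fluorescence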
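Buffer: 50 mM Hepes-Na pH 7.6, 10 mM MgCl2, 0.01% Nonidet P-40, 0.01% BSA. Enzyme 15 nM, pre-exposed to compound 15 min; substrates then added and fluorescence change tracked over 30 min.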
BAZ2B inh = qHTS Assay for Inhibitors of BAZ2B; AlphaScreen BAZ2B-H3K14Ac peptide displacement; Potency, µM (titrated, usually from 114 µM), hits mostly inhibitors; actives 4.4% (n = 360,000); AID 504333, 2011; further: nearly all actives have a fitted effect of over 60% in size
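In this displacement format the biotinylated H3(5-23) peptide acetylated at Lys14 serves as ligand at 50 nM, with BAZ2B at 50 nM in PBS pH 7.4 containing 0.01% Tween-20. Donor and acceptor beads are 10 ug/mL final.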
PLK1 PBD block = qHTS for Inhibitors of PLK1-PDB (polo-like kinase 1 - polo-box domain): Primary Screen; AID 720504, 2013; Plk1 PBD binding of FITC phosphopeptide, fluorescence polarization; Potency, µM, actives largely listed as inhibitors; actives 2.8% (n = 360,000); Serine/threonine-protein kinase PLK1 (Homo sapiens), P53350; further: series mostly up to about 57 µM; nearly all actives have a fitted effect of over 65% in size
G9a inh = qHTS Assay for Inhibitors of Histone Lysine Methyltransferase G9a; Histone-lysine N-methyltransferase EHMT2 (Homo sapiens), Q96KQ7; G9a H3K9 monomethylation, AlphaScreen, 2 h; Potency, µM (titrated, usually from 102 µM), usual class: inhibitors; actives 8.8% (n = 350,000); AID 504332, 2011; further: nearly all actives have a fitted effect of over 75% in size
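Compounds were preincubated with 20 nM G9a for 15 min, after which biotinylated H3K9 peptide (500 nM) and SAM (20 uM) started a 2 h room-temperature reaction. Monomethylated product was quantified by antibody-based AlphaScreen chemiluminescence.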
JMJD2A Tudor inh = qHTS Assay for Inhibitors of JMJD2A-Tudor Domain; Lysine-specific demethylase 4A (Homo sapiens), O75164; AlphaScreen JMJD2A-Tudor / H3K4me3 peptide binding; Potency, µM (top dose mostly 114 µM), hits mostly inhibitors; actives 4.4% (n = 390,000); further: nearly all actives have a fitted effect of over 50% in size
Target sequence (O75164 whole entry, looked up, the tested form may be a part): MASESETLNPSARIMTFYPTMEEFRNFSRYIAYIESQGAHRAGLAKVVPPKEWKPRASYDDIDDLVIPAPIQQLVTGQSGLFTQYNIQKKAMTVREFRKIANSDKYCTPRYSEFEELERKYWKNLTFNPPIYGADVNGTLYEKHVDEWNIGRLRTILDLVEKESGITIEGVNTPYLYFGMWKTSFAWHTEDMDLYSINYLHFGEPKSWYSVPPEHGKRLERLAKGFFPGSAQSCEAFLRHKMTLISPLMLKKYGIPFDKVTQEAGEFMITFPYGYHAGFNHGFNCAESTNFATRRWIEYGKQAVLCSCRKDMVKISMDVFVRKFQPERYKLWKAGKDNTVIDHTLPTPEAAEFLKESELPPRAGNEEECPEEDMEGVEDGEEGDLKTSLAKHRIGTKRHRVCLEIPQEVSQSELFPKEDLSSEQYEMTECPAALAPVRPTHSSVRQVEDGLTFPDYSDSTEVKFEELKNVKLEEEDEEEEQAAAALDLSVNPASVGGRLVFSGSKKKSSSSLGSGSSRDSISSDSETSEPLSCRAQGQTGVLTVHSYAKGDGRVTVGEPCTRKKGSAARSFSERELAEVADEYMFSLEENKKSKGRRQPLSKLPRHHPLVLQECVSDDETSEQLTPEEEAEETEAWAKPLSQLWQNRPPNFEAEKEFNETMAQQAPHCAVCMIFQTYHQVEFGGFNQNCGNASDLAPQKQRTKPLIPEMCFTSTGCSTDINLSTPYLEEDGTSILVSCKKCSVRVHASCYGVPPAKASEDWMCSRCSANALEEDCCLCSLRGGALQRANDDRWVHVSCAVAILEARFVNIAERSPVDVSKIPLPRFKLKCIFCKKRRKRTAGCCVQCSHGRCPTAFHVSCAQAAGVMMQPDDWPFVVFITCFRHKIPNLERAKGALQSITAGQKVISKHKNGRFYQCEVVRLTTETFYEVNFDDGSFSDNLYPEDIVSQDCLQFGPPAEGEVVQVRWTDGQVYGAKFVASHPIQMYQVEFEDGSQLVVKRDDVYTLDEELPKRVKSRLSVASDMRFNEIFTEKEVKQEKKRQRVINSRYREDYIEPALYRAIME
Of the large screens only hits and unclear results are named; the others gave an inactive call. Compounds with a hit are over-represented: about 12% of the library has one in this group of screens. The call rests on the fitted dose curve; in most records, active means well fitted curve in the direction sought with a large enough effect; inconclusive means small, poorly fitted or top-dose-only effect, or another doubt; inactive means no such curve, though single readings can be large; an effect the other way counts as inactive or inconclusive.

O=C(Cc1ccccc1)Nc1ccc(N2CCCC2)cc1	Sfp inh inconclusive, BAZ2B inh inconclusive, G9a inh 8.9µM, JMJD2A Tudor inh inconclusive
CCCCNc1cc(=O)n(C)c(=O)[nH]1	G9a inh 50µM
COc1ccc(Oc2ncc3ncc(=O)n(C)c3n2)cc1	none (no result: HP1b chromo inh, BAZ2B inh, PLK1 PBD block, JMJD2A Tudor inh)
CCn1cc(CCC(=O)O)c(C)n1	G9a inh 45µM
Cc1nn(C)cc1/C=N/NC(=S)Nc1ccccc1	Sfp inh 25µM, PLK1 PBD block 12µM, G9a inh inconclusive, JMJD2A Tudor inh inconclusive
CCN(CC)Cc1c(O)ccc2c1O/C(=C\C=C\c1ccccc1)C2=O	G9a inh inconclusive
Cc1ccc(NC(=O)CN(C)C2CCCCC2)cc1Br	HP1b chromo inh inconclusive, Sfp inh 56µM, BAZ2B inh 50µM, JMJD2A Tudor inh 18µM
COCCCNc1oc(/C=C/c2cc(OC)c(OC)c(OC)c2)nc1C#N	none (no result: Sfp inh, PLK1 PBD block)
Cc1ccc(CN(C)c2nc(-c3cccnc3)nc3ccccc23)o1	G9a inh 40µM
COc1ccc2cc(CO)c(Cl)nc2c1	PLK1 PBD block 6.7µM (no result: BAZ2B inh)
Cc1cc(C(C)(C)C)ccc1OCCN(C)C	HP1b chromo inh inconclusive, BAZ2B inh 28µM, G9a inh 8.9µM, JMJD2A Tudor inh 7.9µM
O=c1c2c([N+](=O)[O-])cc([N+](=O)[O-])cc2sn1Cc1ccccc1	HP1b chromo inh inconclusive, Sfp inh 2.2µM, BAZ2B inh 3.5µM, PLK1 PBD block 0.75µM, G9a inh 1µM, JMJD2A Tudor inh 4.5µM
Cc1ccc(C(C)C)c(OCCN(C)C)c1	HP1b chromo inh inconclusive, Sfp inh inconclusive, BAZ2B inh 35µM, G9a inh 3.5µM, JMJD2A Tudor inh 2.8µM
O=C(CNC(=O)N1CC(=O)Nc2ccccc21)NCc1ccc(Cl)cc1	BAZ2B inh 79µM (no result: G9a inh)
CCN(CC)S(=O)(=O)c1ccc(NC2c3ccccc3C(=O)N2Cc2ccc3c(c2)OCO3)cc1 (centres undefined)	G9a inh 40µM
O=C(CSc1ccc2c(c1)OCCO2)N1CCN(c2ccccc2)CC1	G9a inh inconclusive (no result: Sfp inh)
COc1cccc(OC)c1OCCCCc1c(C)n[nH]c1C	G9a inh inconclusive
COc1ccc(C2=NN(C(=O)c3ccncc3)C(c3ccccc3O)C2)cc1 (centres undefined)	Sfp inh 14µM, G9a inh inconclusive
NC(=NCc1ccco1)NC(=O)c1ccccc1	BAZ2B inh inconclusive (no result: G9a inh)
Cc1cc(C)cc(NC(=O)COC(=O)CC2CCCC2)c1	none (no result: Sfp inh)
FC(F)(F)c1ccccc1/C=N/N1CCN(Cc2ccccc2)CC1	BAZ2B inh 39.8µM, G9a inh 7.08µM, JMJD2A Tudor inh 44.7µM
CC1(C)CC(=O)C(C(C2=C(O)CC(C)(C)CC2=O)c2ccc(Cl)c([N+](=O)[O-])c2)C(=O)C1 (centres undefined)	G9a inh inconclusive
CC(=O)c1cccc(NC(=S)NCc2ccco2)c1	none
Cc1ccc(C(=O)N2CCN(c3cc4c(cc3[N+](=O)[O-])n(C)c(=O)n4C)CC2)cc1	BAZ2B inh 50.1µM
CCOc1ccccc1Nc1nc(-c2sc(NC(=O)c3cccc(Cl)c3)nc2C)cs1	HP1b chromo inh inconclusive, BAZ2B inh inconclusive, PLK1 PBD block inconclusive, G9a inh 40µM, JMJD2A Tudor inh inconclusive
CC(C)Cn1c(S(=O)(=O)O)nc2ccccc21	none (no result: G9a inh)
COc1ccc(C2CC(=O)Oc3c(C(CCN4CCCCC4)c4ccc(N(C)C)cc4)c(OC)cc(OC)c32)cc1 (centres undefined)	HP1b chromo inh inconclusive, BAZ2B inh 22µM, JMJD2A Tudor inh 16µM
Cc1cc2n(n1)SC(Nc1ccc(F)c(Cl)c1)N2 (centres undefined)	Sfp inh inconclusive, G9a inh 1.41µM, JMJD2A Tudor inh inconclusive
CCOc1cc(N2CCOCC2)c(OCC)cc1NC(=O)C(C)C	none
CN(C)S(=O)(=O)c1ccc(Cl)c(NC(=O)C2CCN(S(=O)(=O)c3cccs3)CC2)c1	none (no result: Sfp inh)
O=[N+]([O-])c1ccccc1CSc1ccccn1	PLK1 PBD block inconclusive, G9a inh 50µM
O=C1CC(C(F)(F)C(F)(F)C(F)(F)C(F)F)=Nc2ccccc2N1	none
O=C1/C(=C\c2ccco2)SC(=S)N1Cc1ccccc1	HP1b chromo inh inconclusive, Sfp inh inconclusive, BAZ2B inh 11µM, JMJD2A Tudor inh 50µM
CCCCC(=O)Nc1ccc(N2CCCC2)cc1	JMJD2A Tudor inh inconclusive (no result: Sfp inh, BAZ2B inh, G9a inh)
N#Cc1c(-c2ccccc2)cc(-c2cccs2)nc1SCC(=O)O	Sfp inh 56.2µM, PLK1 PBD block 26.7µM, G9a inh 8.91µM
CCOc1ccc(N=C/C=C/c2ccccc2)c(O)c1	HP1b chromo inh inconclusive, Sfp inh 50.1µM, BAZ2B inh 35.5µM, PLK1 PBD block inconclusive, G9a inh 50.1µM, JMJD2A Tudor inh 56.2µM
O=C(NC1CCCCC1)c1ccc(S(=O)(=O)c2ccccc2Cl)c([N+](=O)[O-])c1	G9a inh inconclusive (no result: HP1b chromo inh, PLK1 PBD block, JMJD2A Tudor inh)
O=C(O)CC1(CC(=O)Nc2cc3ccccc3cn2)CCCCC1	G9a inh 89µM
CCn1c(-c2cc(-c3cc(C)ccc3C)nc3ccccc23)n[nH]c1=S	BAZ2B inh inconclusive, G9a inh 28µM, JMJD2A Tudor inh 56µM
Cn1c(=O)n(C)c2cc([N+](=O)[O-])c(N3CCN(C(=O)c4cccc(Cl)c4)CC3)cc21	BAZ2B inh 56.2µM
CN(C)CCNC(=O)COc1cccc(Cl)c1	BAZ2B inh inconclusive, G9a inh 22µM
COc1cccc(-c2nc(-c3ccccc3)nc(N3CCN(C)CC3)c2C#N)c1	BAZ2B inh inconclusive, G9a inh 50µM, JMJD2A Tudor inh 56µM
Cc1cc([N+](=O)[O-])cc2c1NCC1CC=CC21 (centres undefined)	BAZ2B inh inconclusive, G9a inh inconclusive
COc1cccc(CCNC(=O)c2c(O)nc3cc(C)ccn3c2=O)c1	none (no result: Sfp inh, PLK1 PBD block)
Cc1ccc(NC(=O)Cc2c(C(=O)O)c(C)cn2C)cc1Cl	none (no result: Sfp inh, PLK1 PBD block)
Cc1c(N=C2NC(=O)/C(=C/c3ccc(O)cc3)S2)c(=O)n(-c2ccccc2)n1C	none
Cc1occc1-c1nnc(-c2cc([N+](=O)[O-])cc([N+](=O)[O-])c2)o1	Sfp inh inconclusive, BAZ2B inh inconclusive, G9a inh 32µM
Cc1cccc(NC(=O)CN2CCN(CC(=O)Nc3cccc(C)c3)CC2)c1	G9a inh 50µM
O=C(O)c1nc2cc(Cl)c(Cl)cc2[nH]c1=O	none (no result: HP1b chromo inh, BAZ2B inh, PLK1 PBD block, G9a inh, JMJD2A Tudor inh)
CCc1nnc(NC(=O)CSc2ccc(-c3ccc(-n4cccn4)cc3)nn2)s1	G9a inh 10µM (no result: Sfp inh)
